This note sets out measurements from the supplement of paper PMC6555819.

Assay in all cases: PBM binding z-score (relative to random genomic background probes); higher = stronger binding; sequences stand for … in GC…GCGATTGACAGCGTAGAATGAAGG
Test [1] has as its system RARb homodimer (NR concentration 270 nM). The gist of the method: (§1)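 On custom Agilent 4×180K arrays, double-stranded probes with 34-nt variable regions carried direct-repeat seeds, single-nucleotide variants, half-site ablations or random human genomic background. Ligand-free nuclear receptor dimers were applied for 1 h, and binding was read with antibodies against each partner (one per run). Binding z-scores come from regression-normalized fluorescence, with the random background probes as reference.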

Test [2] has as its system RARg:RXRa (NR concentration 270 nM, RXRa partner concentration 90 nM). The gist of the method: as §1
Test [3] deals with RARg homodimer (NR concentration 270 nM). In a few lines:
as §1

Test [4] deals with RXRa DBDmut IVT, anti-RXR (DBD mutation: RXRa K156A/R161A, NR concentration 90 nM). The gist of the method:
as §1

Test [5] deals with RXRa homodimer (NR concentration 180 nM). The gist of the method: as §1
Test [6] relates to THRa:RXRa (NR concentration 90 nM, RXRa partner concentration 90 nM). The gist of the method: as §1
Test [7] concerns THRa homodimer (NR concentration 90 nM). The gist of the method: as §1
Test [8] deals with VDR homodimer (NR concentration 270 nM). In a few lines: as §1

For AACACAGGGTCACTAGGCCAGAGTAGGTACGAAT, the PBM binding z-score in test [1] is 3.3; in test [2], 5.06; in test [3] it was 4.83; in test [4] it was 2.79; in test [5] it was 5.24; in test [6], 3.3. The PBM binding z-score in test [7] is 1.02; in test [8], 2.44.
Turning to AGTCAAAGTTCATCTAGGTAACGTACGATATGCT, the PBM binding z-score is 3.93 in test [1]; 5.49 in test [2]; 5.82 in test [3]; 4.69 in test [4]; 4.69 in test [5]; 3.28 in test [6]. In addition, the values for the PBM binding z-score in test [7] and in test [8] were 0.448 and 5.04, respectively.
For the sequence AGTCAAAGTTCATCTCGGTAACGTAAGATATGCT, the PBM binding z-score in test [1] turned out to be 3.93; in test [2], 5.53; in test [3], 6.02; in test [4], 4.57; in test [5], 4.35; in test [6] it was 2.58. Besides, the values for the PBM binding z-score in test [7] and in test [8] were -0.318 and 4.92, respectively.
GATACAGGGTCAGCTAGAGCCCAGAGTATGGAAA: the PBM binding z-score in test [1] is 2.3; in test [2], 4.4; in test [3], 4.33; in test [4], 1.25; in test [5] it was 4.08; in test [6], 2.43. Further, the results for the PBM binding z-score in test [7] and in test [8] were 0.0746 and 0.264, respectively.
On to CCAGACAGGTGAAAGGTAACTCTGTCTGGTACGC, for which the PBM binding z-score worked out at 0.719 in test [1]; 1.24 in test [2]; 0.754 in test [3]; 0.07 in test [4]; 2.07 in test [5]; 1.01 in test [6]. Besides, the results for the PBM binding z-score in test [7] and in test [8] were -0.229 and 0.0648, respectively.
Take CCTACTGGGGCAAGGTTACCATAACGCACAGCCA: the PBM binding z-score in test [1] is 1.26; in test [2] it was 1.22; in test [3], 1.37; in test [4], -0.688; in test [5], 1.02; in test [6], 1.14. In addition, the results for the PBM binding z-score in test [7] and in test [8] were 0.409 and 0.0551, respectively.
As for TCATAAAGGTAAATGCTAGGTGAAAGTCCGATCT, the PBM binding z-score was found to be 0.719 in test [1]; 1.03 in test [2]; 0.541 in test [3]; 1.87 in test [4]; 1.05 in test [5]; 2.03 in test [6]. Besides, the PBM binding z-score in test [7] is 0.511; in test [8], 0.333.
Turning to TCATATAGGTAAACATGTGAAAGTCCGTAAGTTA, the PBM binding z-score in test [1] turned out to be 0.34; in test [2], 0.489; in test [3] it was 0.354; in test [4], 1.66; in test [5] it was 1.06; in test [6], 0.435. Moreover, the PBM binding z-score in test [7] stood at 0.267; in test [8] it was 0.405.
Turning to AGAACGAGGGCACGCTGAGTTGAAAGCAGAGTAG, the PBM binding z-score in test [1] was 1.16; in test [2], 2.34; in test [3], 2.15; in test [4] it was 2; in test [5], 1.46; in test [6], 2.13. The PBM binding z-score in test [7] is -0.233; in test [8], 0.663.
CCTAGCATGCCAATCTGGGTCACTCAAGGCTTGA: the PBM binding z-score in test [1] is 1.86; in test [2], 0.768; in test [3], 0.691; in test [4] it was 0.255; in test [5], 0.917; in test [6] it was 2.93. Moreover, the PBM binding z-score is 0.266 in test [7] and -0.104 in test [8].
As for GATACAGGGTCAGCTAGAGGCGAGAGTATGGAAA, the PBM binding z-score in test [1] is 2.7; in test [2], 5.04; in test [3], 4.34; in test [4], 1.57; in test [5] it was 4.51; in test [6], 2.79. The PBM binding z-score was determined as 0.319 in test [7] and 0.871 in test [8].
ATACCATGGTGATCGTGAGGTCGTTGATACTAAC: the PBM binding z-score is 1.18 in test [1]; 0.425 in test [2]; 0.264 in test [3]; 0.547 in test [4]; 0.893 in test [5]; 2.48 in test [6]. The PBM binding z-score in test [7] turned out to be 1.85; in test [8] it was 2.87.
CCTACTGGGCCATTCAGAGATCATTGATCATATG: the PBM binding z-score in test [1] is -0.395; in test [2], -0.116; in test [3], 0.345; in test [4], -0.0997; in test [5] it was -0.144; in test [6], -0.209. Also, the figures for the PBM binding z-score in test [7] and in test [8] were -0.607 and -0.171, respectively.
GATACAGTGTCAGCTAGAGGCCAGAGTATGGAAA: the PBM binding z-score in test [1] was 1.01; in test [2] it was 2.09; in test [3], 0.824; in test [4], -0.492; in test [5] it was 0.242; in test [6], 0.131. Besides, the PBM binding z-score in test [7] is -0.254; in test [8], -0.198.
